Compound activity (PubChem)
NPR1 antag: blocks ANP-stimulated signaling of human Npr1 receptor; P16066; HEK293 hNpr1 GloSensor cGMP, ANP-stimulated luminescence; Potency, µM (doses to about 46.3 µM), actives largely listed as inhibitors; 76,000 compounds, 1.6% hits; calls by dose curve; note: nearly all actives have a fitted effect of over 60% in size
Target sequence (P16066 whole entry, looked up): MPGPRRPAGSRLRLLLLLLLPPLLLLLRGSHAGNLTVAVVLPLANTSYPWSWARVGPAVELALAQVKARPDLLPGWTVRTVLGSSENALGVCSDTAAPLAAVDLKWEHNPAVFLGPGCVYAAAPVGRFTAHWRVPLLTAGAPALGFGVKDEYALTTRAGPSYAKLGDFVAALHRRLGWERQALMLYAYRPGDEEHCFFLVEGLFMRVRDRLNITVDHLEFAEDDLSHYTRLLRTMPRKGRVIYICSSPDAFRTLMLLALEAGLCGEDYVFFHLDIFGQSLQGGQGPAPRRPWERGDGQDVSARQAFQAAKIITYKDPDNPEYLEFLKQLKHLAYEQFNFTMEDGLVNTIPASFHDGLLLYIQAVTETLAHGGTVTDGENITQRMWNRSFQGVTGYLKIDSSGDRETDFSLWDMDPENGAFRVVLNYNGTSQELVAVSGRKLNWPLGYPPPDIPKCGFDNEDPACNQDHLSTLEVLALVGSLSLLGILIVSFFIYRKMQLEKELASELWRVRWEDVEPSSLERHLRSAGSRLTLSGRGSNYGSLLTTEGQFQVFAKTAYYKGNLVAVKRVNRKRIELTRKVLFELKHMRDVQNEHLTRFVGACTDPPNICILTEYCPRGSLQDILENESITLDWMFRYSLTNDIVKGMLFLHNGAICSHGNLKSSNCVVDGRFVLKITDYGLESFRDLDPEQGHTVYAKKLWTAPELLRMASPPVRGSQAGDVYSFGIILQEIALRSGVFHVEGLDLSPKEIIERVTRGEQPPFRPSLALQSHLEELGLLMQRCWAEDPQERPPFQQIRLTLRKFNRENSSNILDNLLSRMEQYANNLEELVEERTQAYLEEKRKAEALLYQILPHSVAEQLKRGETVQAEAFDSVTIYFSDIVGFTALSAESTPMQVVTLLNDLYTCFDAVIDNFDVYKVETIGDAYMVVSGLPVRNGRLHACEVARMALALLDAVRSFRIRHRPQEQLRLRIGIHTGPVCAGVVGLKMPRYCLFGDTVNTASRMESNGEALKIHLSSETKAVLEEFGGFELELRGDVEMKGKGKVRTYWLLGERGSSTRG
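Compound pre-incubated 30 min at room temperature on GloSensor-loaded HEK293 cells stably carrying hNpr1 and the pGS-40F cGMP biosensor. Stimulation uses hNppA at 0.1 nM final; luminescence is taken at baseline and 20 min post-agonist.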
HEK293 viab: cell viability loss counter-screen; HEK-293-SNCA-luc viability, GF-AFC fluorescence, 24 h; Potency, µM (titrated, usually from 57.1 µM), hits mostly cytotoxic; 150,000 compounds, 0.12% hits; AID 1671193; note: nearly all actives have a fitted effect of over 30% in size
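HEK-293-SNCA-luc cells (1500/well) plated 24 h, then exposed 24 h to a dilution series; GF-AFC added 30 min at 37C, fluorescence 405/540 nm; normalised to medium-only and DMSO wells, Hill fit.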
FLuc inh: inhibitors of firefly (Photinus pyralis) luciferase. AID 1347043. purified P. pyralis luciferase, luminescence, biochemical. P08659. 76,000 compounds, 2.5% hits. Potency, µM (titrated, usually from 115 µM), most hits filed as inhibitors; note: nearly all actives have a fitted effect of over 65% in size
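Biochemical qHTS: compound (6-point titration) added to 10uM D-luciferin plus 10uM ATP in Tris acetate pH 7.5 buffer with Mg, Tween-20 and BSA, then purified enzyme at 10nM; light output imaged.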
3T3 cytotox: NIH 3T3 cell cytotoxicity. NIH 3T3 viability, CellTiter-Glo ATP luminescence, 48-72 h. Potency, µM (highest dose often 96.7 µM), usual class: inhibitors. 94,000 compounds, 4.3% hits. AID 1345082; note: nearly all actives have a fitted effect of over 55% in size
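Cytotoxicity is measured as loss of cellular ATP: NIH 3T3 cells (400/well) are exposed to compound for 48 or 72 hr at 37 °C, then CellTiter-Glo luminescence is imaged after 10 min at room temperature.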
HEK293 tox: cytotoxic compounds in HEK 293 cells. HEK 293 viability, ATP luminescence (CellTiter-Glo), 48-72 h. Potency, µM (titrated, usually from 115 µM), most hits filed as inhibitors. 94,000 compounds, 6.6% hits. AID 1345083; note: nearly all actives have a fitted effect of over 60% in size
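HEK 293 seeded at 250 cells/well receive compound via pintool. After 48 or 72 hr at 37 degree Celsius, 5% CO2 and 95% humidity, CellTiter-Glo is dispensed and luminescence read following 10 min at room temperature.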
SNCA expr inhib: inhibitors of alpha-synuclein (SNCA) gene expression; Potency, µM (series often up to 57.2 µM), most hits filed as inhibitors; 140,000 compounds, 0.17% hits; AID 1671194; HEK-293 SNCA-luciferase knock-in, luminescence, 24 h; note: nearly all actives have a fitted effect of over 45% in size
Of the large screens only hits and unclear results are named; the others gave an inactive call. An excerpt weighted towards active compounds, which were near 7.4% of everything screened. Unless noted, calls come from the whole dose curve; as a rule, active = well fitted curve in the direction sought with a large enough effect; inconclusive = small, poorly fitted or top-dose-only effect, or another doubt; inactive = no such curve, though single readings can be large; an effect the other way counts as inactive or inconclusive.

Cc1ccc(CNC(=O)C2CCc3nc(N4CCN(C(=O)C(C)C)CC4)sc3C2)o1 (stereo not given)	HEK293 tox 79µM
COc1cccc(-c2cc(C3CCN(C(=O)c4cc(C)ccc4C)CC3)[nH]n2)c1	NPR1 antag inconclusive, 3T3 cytotox inconclusive, HEK293 tox 39.8µM
CCC1Oc2ccc(NC(=O)c3cccc(OC)c3)cc2CN(Cc2ccccc2)C1=O (stereo not given)	3T3 cytotox inconclusive, HEK293 tox 45µM
COc1ccccc1Nc1ncc2c(n1)CN(C(=O)c1cccc(C#N)c1)CCN2	NPR1 antag inconclusive, HEK293 tox 79µM, SNCA expr inhib inconclusive
COc1ccccc1-c1cn2c(n1)CO[C@@H](CNCc1ccc(F)cc1)C2	3T3 cytotox inconclusive, HEK293 tox 70.8µM
O=C(NC1COC1)c1ccc2c(c1)C1(CCN(CC3CC3)C1)CN2Cc1ccccc1 (stereo not given)	HEK293 tox inconclusive
O=C([C@H]1CCCN1C(=O)c1ccccc1Cl)N1CCCC(c2nc3ccncc3[nH]2)C1 (stereo not given in full)	none (no result: NPR1 antag, FLuc inh)
COCCn1c(C)nnc1-c1cc(-c2ccnc(OC)c2)ccn1	3T3 cytotox inconclusive
CC(=O)N1CCC(C(=O)N[C@H]2CCN3C(=O)N(c4ccc(OC(F)(F)F)cc4)C(=O)[C@@H]3C2)CC1	none
CC(=O)Nc1ccc(CNC[C@H]2Cn3cc(-c4ccc(C)cc4)nc3CO2)cc1	FLuc inh 71µM, 3T3 cytotox inconclusive, HEK293 tox inconclusive
COc1ccc(Nc2ccnc(N3CCCC(C(=O)NCc4ccc(F)cc4)C3)n2)cc1 (stereo not given)	HEK293 viab inconclusive, 3T3 cytotox 28.2µM, HEK293 tox inconclusive, SNCA expr inhib inconclusive (no result: NPR1 antag, FLuc inh)
CN(C)c1nccnc1OC1CCN(C(=O)C2CCOCC2)C1 (stereo not given)	none
O=C(c1ccccn1)N1CCOc2c(O)cc(-c3cccc(Cl)c3)cc2C1	HEK293 tox 44.7µM
Cc1noc2c(NC(C)C)cc(-c3cccnc3)nc12	3T3 cytotox 40µM
CCc1ccc(CNC(=O)c2nnn3cc(C)[nH]c(=O)c23)cc1	3T3 cytotox 35µM
O=C(NCc1ccc(F)cc1)C1c2ccccc2C(=O)N(Cc2ccccc2)C12CCCC2 (stereo not given)	3T3 cytotox 35µM, HEK293 tox 40µM
COc1ccc(-c2cnc3[nH]cc(CC(=O)NCCc4ccccn4)c3c2)cc1	3T3 cytotox inconclusive
Cc1ccc(Nc2ccnc(N3CCC(N[S+](=O)([O-])c4c(C)noc4C)CC3)n2)cc1	3T3 cytotox inconclusive, HEK293 tox inconclusive (no result: NPR1 antag, FLuc inh)
COc1ccccc1CN1CCCn2nc(C)c(-c3cnccc3C)c21	NPR1 antag inconclusive, 3T3 cytotox 45µM, HEK293 tox 40µM, SNCA expr inhib inconclusive
COc1c(C)c(OCC(O)C(C)(C)O)cc2c1COC2=O (stereo not given)	none (no result: NPR1 antag, FLuc inh, 3T3 cytotox, HEK293 tox, SNCA expr inhib)
COc1ccccc1Cn1c(=O)c(C(=O)NCc2ccccc2)nc2cccnc21	3T3 cytotox inconclusive, HEK293 tox inconclusive (no result: NPR1 antag, FLuc inh)
CC(Oc1ccccc1)C(=O)N1CC(Oc2cccc(-c3nc(-c4ccccc4)no3)c2)C1 (stereo not given)	FLuc inh inconclusive, 3T3 cytotox 28µM, HEK293 tox 32µM
COc1cc(-c2ccnc3nc(CCC4CCCC4)nn23)cc(OC)c1OC	HEK293 viab inconclusive, 3T3 cytotox 5.62µM
Cc1ccc([S+](=O)([O-])NCCNC(=O)c2cccc(-c3ncccc3C#N)c2)cc1	none (no result: NPR1 antag, FLuc inh)
CCCc1ncncc1C(=O)N1CCCC(CCc2ccc(F)cc2)C1 (stereo not given)	3T3 cytotox inconclusive, HEK293 tox inconclusive
CC(=O)N1CCN(c2nc3c(s2)CC(C(=O)Nc2cc(Cl)ccc2F)CC3)CC1 (stereo not given)	HEK293 viab inconclusive, 3T3 cytotox inconclusive, HEK293 tox 40µM, SNCA expr inhib inconclusive
C[S+](=O)([O-])CCn1ncc2cc(OCc3cccc(-c4ccccc4F)c3)ccc21	NPR1 antag inconclusive, FLuc inh 16µM, 3T3 cytotox inconclusive, HEK293 tox 50µM
O=C(Nc1cccc(Cl)c1)c1nc2sccn2c1-c1ccncc1	3T3 cytotox inconclusive, HEK293 tox inconclusive (no result: NPR1 antag, FLuc inh)
O=C(Nc1cccc(C(F)(F)F)c1)c1cc(-c2ccc3c(c2)OCCO3)on1	none (no result: NPR1 antag, FLuc inh, 3T3 cytotox, HEK293 tox)
CN1CCN(C(=O)C2CCCN(c3ccnc4ccnn34)C2)CC1 (stereo not given)	none (no result: NPR1 antag, FLuc inh)
CO[C@H]1CN(C2CCN(C(=O)Cn3nc(C(F)(F)F)cc3C)CC2)[C@H]1c1cccnc1	none (no result: NPR1 antag, FLuc inh)
Cc1c[nH]c(C(=O)N2CCCC(CCc3cccc(C(F)(F)F)c3)C2)c1 (stereo not given)	3T3 cytotox inconclusive, HEK293 tox inconclusive
COc1ccc(Nc2ccnc(N3CCCC(C(=O)NCC(F)(F)F)C3)n2)cc1 (stereo not given)	3T3 cytotox inconclusive, HEK293 tox inconclusive (no result: NPR1 antag, FLuc inh)
COc1cccc(CN2Cc3nc(-c4cccc(NC(C)=O)c4)ccc3OCC2=O)c1	3T3 cytotox inconclusive, HEK293 tox 79.4µM
COc1ccccc1-c1[nH]nc2ncc(C(=O)N(C)c3ccccc3)nc12	3T3 cytotox inconclusive, HEK293 tox 89.1µM
CC(C)NC(=O)c1nc2sccn2c1-c1ccccc1	none (no result: NPR1 antag, FLuc inh)
COc1ccc(C(=O)Nc2cc(C3CCCC3)nn2C)cc1	3T3 cytotox inconclusive, HEK293 tox 100µM (no result: NPR1 antag, FLuc inh)
Cc1ccccc1CC(=O)N1CCC2(CC1)N=C(c1cccc(Br)c1)NO2	NPR1 antag inconclusive, HEK293 viab inconclusive, 3T3 cytotox inconclusive, HEK293 tox 89µM
COc1ccccc1-c1cccc(CN2CCC(NC(=O)c3ccccc3F)CC2)c1	3T3 cytotox inconclusive, HEK293 tox inconclusive (no result: NPR1 antag, FLuc inh)
Cn1ncc2c(C(=O)NCc3cccs3)cc(-c3ccc(Cl)cc3Cl)nc21	3T3 cytotox inconclusive, HEK293 tox 40µM (no result: NPR1 antag, FLuc inh)
Cn1cc(C2=C(c3ccc(Cl)cc3Cl)C(=O)NC2=O)c2ccccc21	SNCA expr inhib inconclusive (no result: NPR1 antag, FLuc inh, 3T3 cytotox, HEK293 tox)
Cc1ccccc1-c1nccc2c(=O)cc(N3CCOCC3)oc12	3T3 cytotox 35.5µM, HEK293 tox inconclusive
Cc1noc2c(NC3CCC(O)CC3)cc(-c3ccc(Cl)cc3)nc12 (stereo not given)	3T3 cytotox 22.4µM, HEK293 tox 89.1µM, SNCA expr inhib inconclusive
O=C(O)CCC(=O)N1Cc2ccccc2CC2(CCCCN2CCc2ccccc2)C1 (stereo not given)	none (no result: NPR1 antag, FLuc inh)
CCOc1ccccc1CN1CCC2(CCN(C(=O)OC)CC2)Oc2ccccc21	3T3 cytotox inconclusive, HEK293 tox inconclusive
COc1cccc(C(=O)N2CC(Oc3cccc(-c4nc(-c5ccccc5)no4)c3)C2)c1	FLuc inh inconclusive, 3T3 cytotox inconclusive, HEK293 tox inconclusive
COc1ccc(OC)c(S(=O)(=O)N2CC(CNC(=O)C3CC3)C3(CCCCC3)C2)c1 (stereo not given)	HEK293 tox inconclusive (no result: NPR1 antag, FLuc inh)
